# Compounds with a hit are over-represented: about 2.5% of the library has one in this group of screens.
# ATG4B inh – blocks human ATG4B protease cleavage of LC3 substrate | Q9Y4P1 | ATG4B cleavage of LC3-PLA2, NBD-HPC fluorescence, 1 h | inhibition, % at 8.33 µM | 0.51% of 340,000 active; in the data active means inhibition above about 40%
# Target sequence (Q9Y4P1 whole entry, looked up): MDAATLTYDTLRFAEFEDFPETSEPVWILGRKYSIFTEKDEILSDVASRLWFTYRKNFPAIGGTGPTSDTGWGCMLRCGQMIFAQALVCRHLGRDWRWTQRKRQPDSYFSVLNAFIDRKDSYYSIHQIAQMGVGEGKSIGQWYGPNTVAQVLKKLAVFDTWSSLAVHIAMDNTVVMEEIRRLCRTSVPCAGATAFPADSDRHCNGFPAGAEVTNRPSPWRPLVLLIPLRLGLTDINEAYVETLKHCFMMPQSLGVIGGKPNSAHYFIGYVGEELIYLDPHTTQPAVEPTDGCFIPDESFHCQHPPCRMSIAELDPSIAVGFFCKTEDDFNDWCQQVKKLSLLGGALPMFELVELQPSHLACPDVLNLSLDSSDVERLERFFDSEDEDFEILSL
# SUMO Mot1 rescue – inhibitors of SUMOylation pathway: yeast Mot1-301 growth rescue; S. cerevisiae Mot1-301 growth rescue, ATP luminescence, 38.5C; percent above DMSO median, 100 means doubled; growth rescue, % at 18.8 µM; 1% of 320,000 active;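 active means every valid replicate shows activation above 250% relative to neutral control wells; inactive means the rest, any valid replicate at or below 250%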;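 further: OY570 slx delta 5 strain wells were the positive control but not used for scaling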
# Efflux pump inh – inhibitors of Candida antifungal efflux pumps expressed in yeast; S. cerevisiae Candida pump triplex, Nile Red efflux; inhibition, % at 10 µM; 0.44% of 330,000 active; AID 485275;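 active means plate passing quality check with inhibition over a set limit, or well fluorescence over plate mean plus 4 SD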;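 further: Nile Red retained in pooled yeast measured as flow cytometry median fluorescence; 0% = buffer negative control and 100% = Enniatin B positive control; higher means more Nile Red kept so more efflux inhibition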
# AI-2 QS modul – modulates the Vibrio harveyi AI-2 quorum sensing system | AID 2094 | activity change, % at 7.5 µM | 0.4% of 300,000 active | Vibrio harveyi JMH597 AI-2 luminescence/OD600 ratio, 9 h; hits give low values; strain lacks LuxN and CqsS sensors; 0 = neutral-control median; in the data active means activity change below about -75%, passing the limit was not always enough;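 further: luminescence divided by OD600 gain over 9 h not by final OD600 alone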
# V-ATPase pH – yeast V-ATPase proton transport regulation by pHLuorin; S. cerevisiae, pHLuorin cytosolic pH fluorescence; 0.37% of 350,000 active; response, % at 10 µM; in the data active means response mostly above about 7.3%, no sharp cut-off; inactive means mostly below about 5.4%; further: actives read high
# VATPase regulator – regulators of yeast V-ATPase proton transport; shares compounds with V-ATPase pH; S. cerevisiae pHLuorin cytosolic pH; response, % at 10 µM; 2% of 980 active; in the data active means response above about 24%;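 further: plate controls were vehicle wells for no effect and positive control wells for full effect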
# Starred values were filed as active, the others as inactive; i = inactive; . = no result given.
SMILES,ATG4B inh,SUMO Mot1 rescue,Efflux pump inh,AI-2 QS modul,V-ATPase pH,VATPase regulator
Cc1nnc(SC(C)C(=O)N(C)C2CCCCC2)n1N (configuration not stated),-4,8,0,.,7.1*,0
O=C(COC(=O)/C=C/c1cccc([N+](=O)[O-])c1)Nc1ccc(Cl)cn1,-3,-3,0,.,-1,.
O=C(O)CCCC(=O)N1CCCC1,-8,277,0,15,12*,-2
CC1=C(C(=O)Nc2cc(C(=O)NCc3ccccc3)ccc2C)SCCO1,.,.,.,.,55*,1
CCOC(=O)C(=O)c1cn(C2OCC(OC(C)=O)C(OC(C)=O)C2OC(C)=O)c2ccccc12 (configuration not stated),-2,-12,0,13,14*,-6
CCC1S/C(=N/N=C/c2ccco2)N(Cc2ccccc2)C1=O (configuration not stated),4,4,0,21,60*,2
CC(C(=O)Nc1ccc2c(c1)OCO2)c1ccc([N+](=O)[O-])cc1 (configuration not stated),-14,-3,0,21,15*,1
COc1ccc(C(=O)CC(=O)C(=O)Nc2cccc(C(C)=O)c2)cc1,7,-15,0,6,0,.
Cc1ccc(NC(=O)CSc2nnc(Cc3ccccc3)c(=O)[nH]2)c(C)c1,5,-2,0,31,11*,-1
CN(C(=O)c1ccc(NC(=O)Cc2ccc(NC(=O)C3CCCN(C(=O)C4CCCC4)C3)cc2)cc1)C1CC1 (configuration not stated),-5,12,0,.,20*,-6
O=C1CCC(=O)N1c1ccc(-c2nc3sc4c(c3c(=O)o2)CCC4)cc1,3,-3,0,6,-3,.
O=C(NC(=S)Nc1nc(-c2ccc(Br)cc2)cs1)c1ccco1,3,4,0,21,1,.
COc1cccc(/C(N)=N/OC(=O)Cc2ccccc2[N+](=O)[O-])c1,6,228,0,16,14*,0
Cc1ccccc1N(C(=O)Cn1nnc(-c2cccs2)n1)C(C(=O)NCCC(C)C)c1ccco1 (configuration not stated),1,.,0,42,-1,.
C/C(=N/NC(=O)c1ccoc1C)C12CC3CC(CC(C3)C1)C2,-6,9,0,6,-3,.
O=C(COc1nc2ccccc2nc1N1CCOCC1)Nc1ccc(S(=O)(=O)N2CCCC2)cc1,-9,-4,0,14,-1,.
Cc1ccc2oc(C(=O)N(C)Cc3ccc(C)o3)c(C)c2c1,-4,-15,0,13,12*,69*
CCOC(=O)NCc1ccc2[nH]c(C)cc2c1,-4,-9,0,10,11*,2
COc1ccccc1NC(=O)c1c(Nc2ccccc2C)sc(C(=O)Nc2cccc(Cl)c2)c1N,39,14,0,8,12*,-2
COc1ccc(CCNc2nc(-c3ccco3)cc(C(F)(F)F)n2)cc1OC,-10,-23,0,26,11*,2
CCn1c(SC)nnc1C1CCCN(CC(=O)Nc2ccccc2N2CCOCC2)C1 (configuration not stated),-6,150,0,12,-1,.
COc1ccc(C(=O)NCC2OCCc3ccccc32)cc1 (configuration not stated),-8,-14,0,0,0,.
O=[N+]([O-])c1ccc(Cl)c(S(=O)(=O)Nc2ccc(-c3ccc(N4CCOCC4)nn3)cc2)c1,1,-3,0,11,-2,.
COc1cc(-c2cc(=O)c3ccccc3o2)ccc1O,-5,15,0,22,7.7*,7
CC(=O)NC12CC3CC(C1)CC(C(=O)Oc1ccc(N(C)S(=O)(=O)c4cc(C)ccc4C)cc1)(C3)C2,-1,13,0,4,-5,.
SMILES,ATG4B inh,SUMO Mot1 rescue,Efflux pump inh,AI-2 QS modul,V-ATPase pH,VATPase regulator
Cc1ccccc1SCC(=O)Nc1cc(C(F)(F)F)ccc1N1CCOCC1,-4,-3,0,39,0,.
CCCNC(=O)C(=O)NCc1ccccn1,-4,-3,0,18,3,.
COc1ccc(CNc2ncc(-c3ccccc3)n2C)cc1,0,337,0,22,0,.
O=C(Nc1cccc(Cl)c1Cl)c1ccccc1OCC(=O)N1CCOCC1,3,-16,0,19,11*,-5
CN(C)CCCNC1=CC(=O)OC12CCCCC2,9,.,0,25,2,.
O=C(CCNC(=O)c1ccc(Cl)cc1)Nc1ccccc1N1CCCCC1,7,14,0,28,-1,.
CC(=O)c1c(N2CCCC2)[nH]c(-c2ccccc2)nc1=S,-2,26,0,10,6,.
CCNC(=O)CSc1nc(-c2ccc(F)cc2)cs1,0,-2,0,5,8.1*,1
CC12CCC(=O)N1C(C(=O)Nc1ccc(F)c(Cl)c1)CS2 (configuration not stated),3,-1,0,-71,-3,.
Cc1cc(=O)c(C(=O)O)nn1-c1ccc(Cl)cc1,-3,2,0,22,3,-1
Cn1c(CN2CCOCC2)nnc1SCC(=O)NCCc1ccccc1,-9,31,0,-5,0,.
CCOC(=O)CCC(=O)Nc1ccccc1C(N)=O,4,-12,0,10,7.7*,-8
CN(C)C(=O)CCc1ccc2c3c([nH]c2c1)[C@]1(CCC2CCCC2)[C@@H](C(=O)N2CCOCC2)C[C@H](CC(=O)NCCc2ccccn2)C(=O)N1CC3,-8,.,0,.,-4,.
Cc1ccccc1OCC(=O)NNC(=O)Cc1ccc(S(=O)(=O)N2CCOCC2)s1,3,43,0,16,18*,7
Cc1cccc(N2CCN(C(=O)c3c(Cl)cnn3C)CC2)c1C,-3,-10,0,18,.,.
COc1nn(-c2nc(-c3ccccc3)cc(C(F)(F)F)n2)cc1[N+](=O)[O-],1,-10,0,11,17*,0
CC(C)(C)OC(=O)NCC(=O)NNC(=O)C(C(=O)OCc1ccccc1)c1ccccc1 (configuration not stated),6,-10,0,.,8.8*,-1
Cc1sc(NC(=O)CCl)c(C(=O)c2ccccc2)c1C,2,347,0,-10,5,.
O=C(Cn1nnc(-c2ccc(Cl)cc2)n1)NC(=O)NC1CCCC1,.,.,.,.,3,.
COc1ccc(N2CC(C(=O)NC3CCSC3=O)CC2=O)cc1 (configuration not stated),-11,-10,0,-3,-4,.
COc1ccc(-c2cc(C(=O)NCCCN3CCCC3=O)c3ccccc3n2)cc1,-7,12,0,27,12*,3
Cc1cc(C)c(OCC(=O)Nc2nc3ccccc3[nH]2)c(C)c1,-6,.,0,17,9.7*,-4
O=C(COC(=O)/C=C/c1ccccc1)NC(=O)NCc1ccccc1,0,.,0,.,-1,.
